The values that follow come from PubChem BioAssay (NCATS).

Structures are written as SMILES. Values without a mark were called inactive. Results filed as inconclusive are left out. Entries that show only a call come without a potency. Activity calls are given as the source filed them. Calls follow the shape of the dose curve; as a rule, active = well fitted curve in the direction sought with a large enough effect; inconclusive = small, poorly fitted or top-dose-only effect, or another doubt; inactive = no such curve, though single readings can be large; an effect the other way counts as inactive or inconclusive. Where a SMILES comes first, the peptide text is derived from it.

One assay concerns Nanoluciferase (engineered Oplophorus gracilirostris luciferase). In words: Primary Nanoluciferase (NLuc) qHTS assay for identification of artifact compounds. (AID 1845222). As to conditions: NLuc-conditioned medium, Nano-Glo luminescence, 5 min; series mostly up to 54.1 µM. In a few lines:
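Diluted conditioned medium from NLuc-expressing S16 cells treated with compounds for 15 min at room temperature, then Nano-Glo substrate added; luminescence read after 5 min. Percent inhibition versus no-enzyme and DMSO controls fitted to 4-parameter Hill equation.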
In the case of `COc1c(O[C@@H]2O[C@H](CO)[C@@H](O)[C@H](O)[C@H]2O)c(CCC(=O)O)cc2ccoc12`, the Potency result is “inactive”.
On the same count and under the same terms, to `C/C=C/C=C/C(=O)OC1CC/C=C/C(O)C(O)C(CCC)OC1=O` (stereo not drawn) belongs “inactive”.
As to `C[C@@H]1O[C@@H](O[C@@H]2[C@@H](O)[C@H](O[C@H]3[C@H](O[C@H]4CC[C@@]5(C)C(CC[C@]6(C)C5CC=C5[C@@H]7CC(C)(C)CC[C@]7(C(=O)O[C@@H]7O[C@H](CO)[C@@H](O)[C@H](O)[C@H]7O)CC[C@]56C)C4(C)C)O[C@H](C(=O)O)[C@@H](O)[C@@H]3O)OC[C@H]2O)[C@H](O)[C@H](O)[C@H]1O` (stereo partly drawn), the activity, negative = inhibition was 2.29% [at 11.6 µM].
In the case of `COC(=O)C1=CO[C@@H](O[C@@H]2O[C@H](CO)[C@@H](O)[C@H](O)[C@H]2O)[C@@H]2[C@@H](CO)[C@@H](O)C(O)[C@H]12` (stereo partly drawn), the Potency entry is “inactive”.
The same measure, in the same setting: to `CC1(C)CC[C@]2(C(=O)O)CC[C@]3(C)C(=CCC4[C@@]5(C)C[C@@H](O)[C@H](O)[C@](C)(CO)C5CC[C@]43C)[C@@H]2[C@@H]1O` (stereo partly drawn) belongs “inactive”; to `Cc1[nH]c2ccccc2c1CC(=O)N[C@@H](Cc1ccccc1)C(=O)N(C)c1ccccc1`, “inactive”.
With `NC(N)=NCCC[C@H](NC(=O)c1sccc1NS(=O)(=O)c1cccc2nsnc12)C(=O)O`, the Potency result was “inactive”.
`COc1ccc(C2OCC3C(c4cc(OC)c5c(c4)OCO5)OCC23)cc1OC` (stereo not drawn): the Potency entry is “inactive”.
Regarding `C=C1CCC[C@]2(C)CC[C@@](O)(C(=C)C(=O)O)C[C@@H]12`, the Potency result was “inactive”.
As to `Cc1onc(-c2ccccc2Cl)c1C(=O)N(C)c1ccc(Cl)cc1`, the Potency entry was “inactive”.
As to `Cc1ccc(Cl)cc1N(CC(=O)Nc1c(F)cccc1F)S(C)(=O)=O`, the Potency result was “inactive”.
On to `COc1cc(C(C)=O)ccc1O[C@@H]1O[C@H](CO)[C@@H](O)[C@H](O)[C@H]1O`, for which the Potency entry was “inactive”.
Still for that read-out and setting: for `CC1C(O)C(O)C2C(C(=O)OCCc3ccc(O)cc3)=COC(O[C@@H]3O[C@H](CO)[C@@H](O)[C@H](O)[C@H]3O)C12` (stereo partly drawn) the value was “inactive”; for `CC(C)(O)/C=C/C(=O)[C@](C)(O)[C@H]1[C@H](O)C[C@@]2(C)[C@@H]3CC=C4[C@@H](C=C(O[C@@H]5O[C@H](CO)[C@@H](O)[C@H](O)[C@H]5O)C(=O)C4(C)C)[C@]3(C)C(=O)C[C@]12C`, “inactive”; for `COCCN1CCC(C(=O)NO)(S(=O)(=O)c2ccc(Oc3ccc(OC(F)(F)F)cc3)cc2)CC1`, “inactive”.
As for `CC1(C)CC[C@]2(C(=O)O)CC[C@]3(C)C(=CCC4[C@@]5(C)C[C@@H](O)[C@H](O)[C@@](C)(CO)C5CC[C@]43C)C2C1` (stereo partly drawn), the Potency entry was “inactive”.
Take `O=C(O)c1ccnc2cc(-c3nc4ccccc4n3CCN3CCCCC3)sc12`: the Potency entry is “inactive”.
Turning to `CC1=CC23[C@H](C=C(C(=O)O)[C@@H]2COC(=O)[C@]3(O)CO)[C@@H]1C` (stereo partly drawn), the Potency result was “inactive”.

Tested on in the next assay: not listed separately
In words: Primary redox qHTS assay for identification of artifact compounds. (AID 1845223). The following applies: Amplex Red/HRP redox cycling with DTT, fluorescence; series mostly up to 53.8 µM. The method in brief:
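Redox-cycling detection via DTT (250 uM final) oxidation coupled to Amplex Red (25 uM)/HRP (250 mU/mL) in HBSS. 15 min preincubation plus 30 min after DTT, room temperature. Ex/Em 525/598 nm; 4-parameter Hill fit against DMSO and 10 uM DA3003.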
Background: Quantitative high-throughput screening tests each substance at several concentrations.
`C=C(C(=O)O)[C@@H]1CC[C@H](C)[C@@H]2CC(=O)C(C)=C2C1`: the Potency entry is “inactive”.
Still for that read-out and setting: for `COc1ccc(/C=C/C(=O)N2CCCC2)cc1` the value was “inactive”; for `COc1cc(/C=C/C(=O)OCC2OC(OC3(CO)OC(CO)C(O)C3O)C(O)C(O)C2O)ccc1O` (stereo not drawn), “inactive”; for `C=CC1(C)C=C2CC[C@H]3[C@@](C)(C(=O)O)CCC[C@]3(C)C2CC1` (stereo partly drawn), “inactive”.
On the same count and under the same terms, for `COc1cc(/C=C/C(=O)OC[C@H]2O[C@@H](OC3OC=C(C(=O)O)C4C(O)CC(C)(O)C34)[C@H](O)[C@@H](O)[C@@H]2O)cc(OC)c1O` (stereo partly drawn) the value was “inactive”; for `CC(CC(C)O[C@@H]1O[C@H](CO)[C@@H](O)[C@H](O)[C@H]1O)OC(=O)/C=C/c1ccc(O)cc1` (stereo partly drawn), “inactive”.
With `CCCCS(=O)(=O)NC(Cc1ccc(OCCCCC2CCNCC2)cc1)C(=O)O` (stereo not drawn), the Potency result was “inactive”.
On the same count and under the same terms, for `CC(=O)OC[C@]12[C@H](OC(C)=O)[C@H](OC(=O)c3ccccc3)[C@@H]3[C@@H](OC(C)=O)[C@]1(OC3(C)C)[C@H](C)C[C@H](OC(=O)c1ccccc1)[C@@H]2OC(=O)c1ccccc1` the value was “inactive”; for `COc1cc(/C=C/C(=O)O)ccc1O[C@@H]1O[C@H](CO)[C@@H](O)[C@H](O)[C@H]1O[C@@H]1OC[C@](O)(CO)[C@H]1O`, “inactive”.
Consider `CC(=O)N[C@H]1[C@H](O[C@H]2CC[C@]3(C)C4CC=C5[C@@H]6CC(C)(C)CC[C@]6(C(=O)O)[C@H](O)C[C@@]5(C)[C@]4(C)CC[C@H]3C2(C)C)O[C@H](CO)[C@@H](O)[C@@H]1O` (stereo partly drawn), for which the Potency result is “inactive”.
Still for that read-out and setting: for `Cc1ccc(-c2c(-c3nn(C)c4ncnc(N5CCC(N6CCCCC6)C5)c34)cnn2C)cc1` (stereo not drawn) the value was “inactive”.
Regarding `C=C[C@H]1[C@H](O[C@@H]2O[C@H](CO)[C@@H](O)[C@H](O)[C@H]2O)OC=C(C(=O)OC)[C@H]1CC=O`, the Potency entry was “inactive”.
For `C[C@@H]1CC[C@]2(C(=O)O[C@@H]3O[C@H](CO[C@@H]4O[C@H](CO)[C@@H](O[C@@H]5O[C@@H](C)[C@H](O)[C@@H](O)[C@H]5O)[C@H](O)[C@H]4O)[C@@H](O)[C@H](O)[C@H]3O)CC[C@]3(C)C(=CCC4[C@@]5(C)C[C@@H](O)[C@H](O)[C@@](C)(CO)C5CC[C@]43C)C2[C@H]1C` (stereo partly drawn), the redox activity (% of DA3003) was 3.39% [at 11.5 µM].
For the compound `CC1=CC(=O)C(=C(C)C)CC2C(C)(O)CCC12O` (stereo not drawn), the Potency result was “inactive”.
`COc1cc(CO)ccc1O[C@@H]1O[C@H](CO)[C@@H](O)[C@H](O)[C@H]1O`: the Potency entry was “inactive”.
As for `CC1=C(C(=O)OC2OC(COC3OC(CO)C(O)C(O)C3O)C(O)C(O)C2O)C(C)(C)CCC1` (stereo not drawn), the Potency result was “inactive”.
`Cc1cn(-c2cc(NC(=O)c3ccc(C)c(Nc4nccc(-c5cnccn5)n4)c3)cc(C(F)(F)F)c2)cn1`: the Potency entry was “inactive”.
Still for that read-out and setting: for `C=C1CC/C=C(/C(=O)O)CCC2C1CC2(C)C` (stereo not drawn) the value was “inactive”; for `C=CC(C)(O)C1CC2C3(C)CCCC(C)(C)C3C(O)C(O)C2(C)O1` (stereo not drawn), “inactive”; for `Cc1occc(=O)c1O[C@@H]1O[C@H](COC(=O)CC(C)(O)CC(=O)O)[C@@H](O)[C@H](O)[C@H]1O` (stereo partly drawn), “inactive”.
As to `CSCC[C@H](NC(=O)[C@H](CO)NC(=O)[C@H](CCC(=O)O)NC(C)=O)C(=O)N[C@H](C=O)CC(=O)O` (Ac-ESMD-aldehyde), the redox activity (% of DA3003) is -1.61% [at 11.5 µM].
On to `Cc1cn(C[C@H](N)C(=O)O)c(=O)n(Cc2ccsc2C(=O)O)c1=O`, for which the Potency result was “inactive”.
Turning to `COc1c(O[C@@H]2O[C@H](CO)[C@@H](O)[C@H](O)[C@H]2O)c(CCC(=O)O)cc2ccoc12`, the Potency entry was “inactive”.
On to `C/C=C/C=C/C(=O)OC1CC/C=C/C(O)C(O)C(CCC)OC1=O` (stereo not drawn), for which the Potency entry was “inactive”.
Consider `C[C@@H]1O[C@@H](O[C@@H]2[C@@H](O)[C@H](O[C@H]3[C@H](O[C@H]4CC[C@@]5(C)C(CC[C@]6(C)C5CC=C5[C@@H]7CC(C)(C)CC[C@]7(C(=O)O[C@@H]7O[C@H](CO)[C@@H](O)[C@H](O)[C@H]7O)CC[C@]56C)C4(C)C)O[C@H](C(=O)O)[C@@H](O)[C@@H]3O)OC[C@H]2O)[C@H](O)[C@H](O)[C@H]1O` (stereo partly drawn), for which the redox activity (% of DA3003) is -4.9% [at 11.5 µM].
For `COC(=O)C1=CO[C@@H](O[C@@H]2O[C@H](CO)[C@@H](O)[C@H](O)[C@H]2O)[C@@H]2[C@@H](CO)[C@@H](O)C(O)[C@H]12` (stereo partly drawn), the Potency result was “inactive”.
As for `CC1(C)CC[C@]2(C(=O)O)CC[C@]3(C)C(=CCC4[C@@]5(C)C[C@@H](O)[C@H](O)[C@](C)(CO)C5CC[C@]43C)[C@@H]2[C@@H]1O` (stereo partly drawn), the Potency entry was “inactive”.
For the compound `Cc1[nH]c2ccccc2c1CC(=O)N[C@@H](Cc1ccccc1)C(=O)N(C)c1ccccc1`, the Potency entry was “inactive”.
On the same count and under the same terms, to `NC(N)=NCCC[C@H](NC(=O)c1sccc1NS(=O)(=O)c1cccc2nsnc12)C(=O)O` belongs “inactive”; to `COc1ccc(C2OCC3C(c4cc(OC)c5c(c4)OCO5)OCC23)cc1OC` (stereo not drawn), “inactive”.
Consider `C=C1CCC[C@]2(C)CC[C@@](O)(C(=C)C(=O)O)C[C@@H]12`, for which the Potency result was “inactive”.
For the compound `Cc1onc(-c2ccccc2Cl)c1C(=O)N(C)c1ccc(Cl)cc1`, the Potency result was “inactive”.
For `Cc1ccc(Cl)cc1N(CC(=O)Nc1c(F)cccc1F)S(C)(=O)=O`, the Potency entry was “inactive”.
On to `COc1cc(C(C)=O)ccc1O[C@@H]1O[C@H](CO)[C@@H](O)[C@H](O)[C@H]1O`, for which the Potency entry was “inactive”.
Still for that read-out and setting: for `CC1C(O)C(O)C2C(C(=O)OCCc3ccc(O)cc3)=COC(O[C@@H]3O[C@H](CO)[C@@H](O)[C@H](O)[C@H]3O)C12` (stereo partly drawn) the value was “inactive”.
Consider `CC(C)(O)/C=C/C(=O)[C@](C)(O)[C@H]1[C@H](O)C[C@@]2(C)[C@@H]3CC=C4[C@@H](C=C(O[C@@H]5O[C@H](CO)[C@@H](O)[C@H](O)[C@H]5O)C(=O)C4(C)C)[C@]3(C)C(=O)C[C@]12C`, for which the Potency entry was “inactive”.
For `COCCN1CCC(C(=O)NO)(S(=O)(=O)c2ccc(Oc3ccc(OC(F)(F)F)cc3)cc2)CC1`, the Potency entry is “inactive”.
For `CC1(C)CC[C@]2(C(=O)O)CC[C@]3(C)C(=CCC4[C@@]5(C)C[C@@H](O)[C@H](O)[C@@](C)(CO)C5CC[C@]43C)C2C1` (stereo partly drawn), the Potency result is “inactive”.
The same measure, in the same setting: to `O=C(O)c1ccnc2cc(-c3nc4ccccc4n3CCN3CCCCC3)sc12` belongs “inactive”; to `CC1=CC23[C@H](C=C(C(=O)O)[C@@H]2COC(=O)[C@]3(O)CO)[C@@H]1C` (stereo partly drawn), “inactive”.
